This passage reports growth results from PubChem BioAssay (NCI).

Holding throughout (assay): NCI-60 one-dose screen, 48 h (100 = growth as untreated, 0 = no growth, -100 = all killed)
One assay relates to SK-MEL-2 melanoma. Particulars: 10 µM unless noted.
The next assay deals with EKVX NSCLC. Particulars: 10 µM unless noted.
The test system of another assay is SN12C renal. The conditions noted are these: 10 µM unless noted.
Another assay deals with UO-31 renal. Particulars: 10 µM unless noted.
Another assay has as its system TK-10 renal. The conditions noted are these: 10 µM unless noted.
The next assay deals with ACHN renal. Particulars: 10 µM unless noted.
A further assay relates to CAKI-1 renal. The conditions noted are these: 10 µM unless noted.
The next assay relates to A498 renal. The conditions noted are these: 10 µM unless noted.
The next assay relates to CCRF-CEM leukemia. Particulars: 10 µM unless noted.
For a further assay, the system named is MOLT-4 leukemia. Particulars: 10 µM unless noted.
In the next assay the test system is SR leukemia. The conditions noted are these: 10 µM unless noted.
Another assay has as its system RPMI-8226 leukemia. Particulars: 10 µM unless noted.
The subject of another assay is OVCAR-8 ovarian. The conditions noted are these: 10 µM unless noted.
For another assay, the system named is OVCAR-5 ovarian. Particulars: 10 µM unless noted.
The next assay relates to OVCAR-4 ovarian. Particulars: 10 µM.
For the next assay, the system named is SK-OV-3 ovarian. The conditions noted are these: 10 µM unless noted.
In the next assay the test system is IGROV1 ovarian. Particulars: 10 µM unless noted.
The next assay has as its system OVCAR-3 ovarian. The conditions noted are these: 10 µM unless noted.
The test system of a further assay is HS 578T breast. The conditions noted are these: 10 µM unless noted.
The subject of a further assay is NCI/ADR-RES ovarian. Particulars: 10 µM unless noted.

The structures appear in SMILES notation. Compounds without any hit were thinned out: in the full panel of roughly 83,000, 20% have a hit.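 Cells were grown in 96-well plates and exposed to the test compound at a single concentration for 48 hours; results are reported as percent growth, with values below 10 considered active.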 Unmarked numbers belong to inactive results. The source made the active and inactive calls.

On to `O=[N+]([O-])c1cccc(/C=C/c2ccc3ccccc3n2)c1`, for which the growth was 68% with SK-MEL-2 melanoma; 79.8% in the assay on EKVX NSCLC; 83% in the assay with SN12C renal; 76.6% in the assay on UO-31 renal; 64.4% in the assay on TK-10 renal; 53% with ACHN renal. The growth was 78.3% in the assay on CAKI-1 renal; 125% in the assay with A498 renal; 82.1% in the assay on CCRF-CEM leukemia; 75.3% with MOLT-4 leukemia; 78.2% in the assay on SR leukemia; 90.7% with RPMI-8226 leukemia. Besides, the growth in the assay with OVCAR-8 ovarian is 57.1%; in the assay with OVCAR-5 ovarian, 130%; in the assay on OVCAR-4 ovarian it was 38.9%; in the assay on SK-OV-3 ovarian it was 70.8%; in the assay on IGROV1 ovarian, 79.9%; with OVCAR-3 ovarian it was 88.5%.

Regarding `COc1ccc2[nH]c(C(=O)N3CCN(C(=O)OCc4ccc5c(Br)cc(Br)c(O)c5n4)CC3)cc2c1`, the growth with SK-MEL-2 melanoma is -89.5% (active); in the assay on EKVX NSCLC, -76% (active); with SN12C renal, -86.8% (active); with UO-31 renal, -100% (active); in the assay with TK-10 renal, -99.5% (active); in the assay with ACHN renal, -100% (active). The growth is -96% (active) with CAKI-1 renal; -97% (active) with A498 renal; -11.8% (active) in the assay with CCRF-CEM leukemia; -22.3% (active) in the assay on MOLT-4 leukemia; 4.37% (active) in the assay with SR leukemia; -38.9% (active) with RPMI-8226 leukemia. For the same molecule, the growth with OVCAR-8 ovarian is -73.2% (active); in the assay with OVCAR-5 ovarian, -89.3% (active); in the assay on OVCAR-4 ovarian it was -85.2% (active); with SK-OV-3 ovarian, -70.7% (active); in the assay on IGROV1 ovarian it was -90.7% (active); in the assay with OVCAR-3 ovarian, -93.9% (active). Also, the growth was -22.5% (active) in the assay with HS 578T breast and -17.4% (active) in the assay on NCI/ADR-RES ovarian.

As to `Nc1cc(Cl)cc2cccnc12`, the growth with SK-MEL-2 melanoma is 119%; with EKVX NSCLC it was 102%; in the assay with SN12C renal it was 91.1%; with UO-31 renal, 67.9%; with TK-10 renal it was 109%; in the assay on ACHN renal, 102%. Also, the growth in the assay on CAKI-1 renal is 101%; with A498 renal, 116%; in the assay with CCRF-CEM leukemia, 55.7%; in the assay on MOLT-4 leukemia, 77.8%; in the assay on SR leukemia, 94%; with RPMI-8226 leukemia, 92.9%. Besides, the growth with OVCAR-8 ovarian was 111%; with OVCAR-5 ovarian, 101%; in the assay on OVCAR-4 ovarian, 117%; in the assay on SK-OV-3 ovarian, 95%; with IGROV1 ovarian it was 126%; in the assay on OVCAR-3 ovarian, 119%. Further, the values for the growth in the assay with HS 578T breast and with NCI/ADR-RES ovarian were 114% and 101%, respectively.

Take `O=c1[nH]cnc2c1ccn2C1OC(CO)C(O)C1O` (stereo not drawn): the growth in the assay with SK-MEL-2 melanoma is 21.2%; in the assay with EKVX NSCLC it was 79%; with SN12C renal, 63.1%; in the assay with UO-31 renal, 37.9%; in the assay with TK-10 renal it was 52.7%; with ACHN renal it was 27.8%. Further, the growth was 37.2% in the assay with CAKI-1 renal; 57.5% in the assay with A498 renal; 64.1% in the assay on CCRF-CEM leukemia; 53.6% in the assay on MOLT-4 leukemia; 58.1% with SR leukemia; 58% with RPMI-8226 leukemia. The growth with OVCAR-8 ovarian was 31.4%; in the assay with OVCAR-5 ovarian, 76.6%; in the assay on OVCAR-4 ovarian, 24.5%; with SK-OV-3 ovarian, 39.3%; in the assay on IGROV1 ovarian it was 48.7%; in the assay with OVCAR-3 ovarian, 64.7%. Moreover, the growth was 74.6% with HS 578T breast and 31.1% in the assay with NCI/ADR-RES ovarian.

Turning to `CC(C)c1ccc(C(=O)Nc2sc3c(c2C#N)CCC(=O)C3)cc1`, the growth is -20.1% (active) in the assay with SK-MEL-2 melanoma; 7.96% (active) in the assay with EKVX NSCLC; 4.66% (active) in the assay on SN12C renal; -97% (active) in the assay with UO-31 renal; 0.974% (active) with TK-10 renal; -90.5% (active) with ACHN renal. For the same molecule, the growth is -44.3% (active) in the assay on CAKI-1 renal; 24.6% in the assay with A498 renal; 1.37% (active) with CCRF-CEM leukemia; 0.0788% (active) in the assay on MOLT-4 leukemia; -11.7% (active) in the assay with SR leukemia; -35.2% (active) in the assay on RPMI-8226 leukemia. Also, the growth with OVCAR-8 ovarian is 13.7%; with OVCAR-5 ovarian it was 11.1%; in the assay with OVCAR-4 ovarian, -78% (active); in the assay with SK-OV-3 ovarian it was 20.8%; with IGROV1 ovarian, 18.4%; with OVCAR-3 ovarian, -33.4% (active). The results for the growth with HS 578T breast and in the assay with NCI/ADR-RES ovarian were 25.4% and 3.12% (active), respectively.

Take `O=C(Nc1ccc(Cl)c(C(F)(F)F)c1)Nc1ccc(-c2cccnc2)cc1N1CCC(CO)CC1`: the growth in the assay on SK-MEL-2 melanoma is -10.3% (active); in the assay on EKVX NSCLC, 37.2%; in the assay with SN12C renal, 31%; in the assay with UO-31 renal, 21.9%; in the assay on TK-10 renal, 22.2%; in the assay with ACHN renal, 17.3%. Moreover, the growth in the assay with CAKI-1 renal was 34.3%; in the assay with A498 renal, 14.3%; in the assay on CCRF-CEM leukemia, 9.72% (active); in the assay on MOLT-4 leukemia, 4.83% (active); with SR leukemia, 2.35% (active); in the assay with RPMI-8226 leukemia, 12.1%. The growth is 26.8% in the assay on OVCAR-8 ovarian; 39.4% in the assay with OVCAR-5 ovarian; 43.8% with OVCAR-4 ovarian; 32.6% in the assay with SK-OV-3 ovarian; 61.4% in the assay on IGROV1 ovarian; 38% with OVCAR-3 ovarian. Moreover, the growth with HS 578T breast is 34.4%; in the assay on NCI/ADR-RES ovarian, 26.2%.

For the molecule `Cc1nc(Cl)c2c(n1)N(C)c1ccc(Cl)cc1C(C)C2` (stereo not drawn), the growth in the assay on SK-MEL-2 melanoma is 96.1%; in the assay on EKVX NSCLC, 75%; with SN12C renal, 86.6%; with UO-31 renal, 70.9%; with TK-10 renal, 92.9%; in the assay on ACHN renal, 91.7%. In addition, the growth is 78.8% in the assay on CAKI-1 renal; 81.5% in the assay with A498 renal; 90.3% in the assay with CCRF-CEM leukemia; 80.6% with MOLT-4 leukemia; 83.2% in the assay with SR leukemia; 66.8% with RPMI-8226 leukemia. Moreover, the growth is 95.9% in the assay with OVCAR-8 ovarian; 101% in the assay with OVCAR-5 ovarian; 83% with OVCAR-4 ovarian; 86.3% in the assay with SK-OV-3 ovarian; 92.7% with IGROV1 ovarian; 98.7% in the assay with OVCAR-3 ovarian. Moreover, the growth was 42.5% in the assay on HS 578T breast and 95.8% in the assay on NCI/ADR-RES ovarian.

Consider `COc1ccc2c(c1)C(C)Cc1c(Cl)ncnc1N2C` (stereo not drawn), for which the growth was -29.4% (active) with SK-MEL-2 melanoma; 12.4% in the assay on EKVX NSCLC; -0.561% (active) with SN12C renal; 16.9% in the assay on UO-31 renal; 13% with TK-10 renal; 9.12% (active) in the assay on ACHN renal. Moreover, the growth in the assay with CAKI-1 renal was 2.36% (active); with A498 renal, -39.3% (active); with CCRF-CEM leukemia, 13.8%; with MOLT-4 leukemia, 1.59% (active); in the assay on SR leukemia it was -2.06% (active); in the assay on RPMI-8226 leukemia, -2.61% (active). In addition, the growth in the assay with OVCAR-8 ovarian is 7% (active); with OVCAR-5 ovarian, 41.5%; in the assay on OVCAR-4 ovarian, 7.09% (active); with SK-OV-3 ovarian, 12.2%; with IGROV1 ovarian, 23.7%; with OVCAR-3 ovarian, 2.22% (active). In addition, the growth in the assay with HS 578T breast is 16.9%; in the assay with NCI/ADR-RES ovarian it was 2.03% (active).
